High-throughput results from PubChem.
CYP2C9 inh: blocks human cytochrome P450 2C9; P11712; CYP2C9 Supersomes, luciferin-H conversion, luminescence; inhibition, % at 5 µM; 96,000 tested, 20% active; AID 777;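 active = blocking of liver enzyme CYP2C9 beyond about 50% at 5 µM, limit read from the data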
CYP2C19 act: cytochrome P450 2C19 (human) activation; P33261; recombinant CYP2C19, luciferin-H EGE luminescence; active compounds read high; 0 = fully inhibited enzyme, 1 = untreated enzyme; activation factor at 5 µM; 96,000 tested, under 10 active;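 active = activation factor of at least 2 at 5 µM in the primary screen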
PLK1 inh: blocks human PLK1 kinase activity. P53350. recombinant PLK1 kinase, TR-FRET peptide phosphorylation. inhibition, % at 10 µM. 97,000 tested, 0.53% active;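 active = inhibition of 50% or more in the single-concentration screen; inactive = inhibition below 50%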
Target sequence (P53350 whole entry, looked up): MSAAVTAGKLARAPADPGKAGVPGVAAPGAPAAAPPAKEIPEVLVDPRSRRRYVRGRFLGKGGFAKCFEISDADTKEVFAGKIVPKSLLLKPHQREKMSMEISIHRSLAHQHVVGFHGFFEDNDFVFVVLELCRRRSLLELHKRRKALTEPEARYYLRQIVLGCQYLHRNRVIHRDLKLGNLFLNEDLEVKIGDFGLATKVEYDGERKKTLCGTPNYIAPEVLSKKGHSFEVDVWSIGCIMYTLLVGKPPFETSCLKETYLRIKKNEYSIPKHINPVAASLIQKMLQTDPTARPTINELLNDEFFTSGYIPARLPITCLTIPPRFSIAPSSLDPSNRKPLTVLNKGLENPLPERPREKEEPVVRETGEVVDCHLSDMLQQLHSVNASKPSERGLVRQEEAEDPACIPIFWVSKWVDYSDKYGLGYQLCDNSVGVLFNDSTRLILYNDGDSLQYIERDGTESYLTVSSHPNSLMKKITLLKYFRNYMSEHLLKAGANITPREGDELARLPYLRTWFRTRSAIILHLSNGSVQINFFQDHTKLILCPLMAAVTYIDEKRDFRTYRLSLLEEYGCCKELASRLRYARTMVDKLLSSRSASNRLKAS
CYP2C19 inh: blocks human cytochrome P450 2C19; inhibition, % at 5 µM; P33261; CYP2C19 Supersomes, luciferin-H EGE luminescence, 30 min; 96,000 tested, 21% active;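 active = CYP2C19 inhibition above a set limit at 5 µM in the primary screen, cut at about 50% in these data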
CYP2C9 act: CYP2C9 (human) activation; P11712; recombinant CYP2C9, luciferin-H conversion, luminescence; active compounds read high; factor 1 = untreated enzyme, 0 = blocked; activation factor at 5 µM; 96,000 tested, 1.4% active; AID 1024;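 active = activation factor of 2 or more for CYP2C9 at a 5 µM dose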
PLK1 PBD inh: blocks phosphopeptide binding to human Plk1 polo box domain. Plk1 PBD phosphopeptide binding, fluorescence polarization. inhibition, %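 (tested at about 20 µM)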. 97,000 tested, 0.13% active; in the data active = inhibition above about 34%, passing the limit was not always enough
Large screens that a line does not name were inactive. In the library only some 28% were active in any assay of this set; here they are far more common.

CCOCCCNc1ncnc2c1[nH]c1ccccc12	CYP2C19 inh 60.3
COC(=O)c1c(NC(=O)CN2CCN(c3ccccc3)CC2)c2c(C)cccc2n1C	none
CCN1CCN(C(=O)CN(c2ccccc2C)S(C)(=O)=O)CC1	none
O=c1cc2c(nn1Cc1ccc(Cl)cc1)-c1ccccc1CC2	CYP2C9 inh 97, CYP2C19 inh 97
CC(C)NC(=O)c1ccccc1NC(=O)C1COc2ccccc2O1 (configuration not stated)	none (no result: CYP2C9 inh, CYP2C19 act, CYP2C19 inh, CYP2C9 act)
COc1ccc(-n2c(=O)c3c4c(sc3n3c(C)nnc23)CCCC4)cc1	none (no result: CYP2C9 inh, CYP2C19 act, CYP2C19 inh, CYP2C9 act)
CCC(=O)N1c2ccccc2C(N(C(C)=O)c2ccccc2)CC1C (configuration not stated)	none (no result: CYP2C9 inh, CYP2C19 act, CYP2C19 inh, CYP2C9 act)
CCN(CC)CCNC(=O)C(C)c1nn(CC)c(=O)c2ccccc12 (configuration not stated)	none (no result: CYP2C9 inh, CYP2C19 act, CYP2C19 inh, CYP2C9 act)
CC(=O)Nc1c(O)nc(SCC(=O)Nc2c(C)cccc2C)[nH]c1=O	none
Cn1c(=O)c2nc(Cl)n(Cc3ccc(Cl)cc3Cl)c2n(C)c1=O	none (no result: CYP2C9 inh, CYP2C19 act, CYP2C19 inh, CYP2C9 act)
N#CCC(=O)N1CCCCCC1	none
COc1cccc(NC(=O)CSc2nc3c(c(-c4ccco4)c2C#N)CCCC3)c1	CYP2C9 inh 53
COc1c(F)c(F)c(C(=O)Nc2ccc(N3CCN(C(C)=O)CC3)c(Cl)c2)c(F)c1F	CYP2C9 inh 66
CC(=O)c1ccc(OCCCC(=O)OCc2nnc(-c3ccc(Cl)cc3)o2)cc1	CYP2C9 act 2
CC(C)c1cc(C(F)(F)F)n2nc(C(=O)Nc3ccc4c(c3)OCO4)cc2n1	none
CCc1nc2n[nH]c(N)c2c2c1CCCC2	none
COc1ccccc1N1CCN(CC(O)c2ccc3cc[nH]c3c2)CC1 (configuration not stated)	none
COc1ccc(C(O)P(=O)(OC2CCCCC2)c2ccc(N(C)C)cc2)cc1OC (configuration not stated)	CYP2C19 inh 56
Cc1cc(NC(=O)CSc2nnnn2C)n(-c2ccccc2)n1	none
COCCn1c(SCC#N)nnc1-c1ccc(OC)cc1	none (no result: CYP2C9 inh, CYP2C19 act, CYP2C19 inh, CYP2C9 act)
COc1cc(CC(=O)Nc2nccs2)cc(OC)c1OC	CYP2C19 inh 80 (no result: PLK1 inh, PLK1 PBD inh)
O=C1c2ccccc2C(=O)C1c1ccnc2ccccc12	none (no result: CYP2C9 inh, CYP2C19 act, CYP2C19 inh, CYP2C9 act)
COc1ccccc1Nc1nc(N)nc(CSc2nccc(C)n2)n1	none
O=C(Cc1cccs1)N1CCN(c2ccccn2)CC1	CYP2C19 inh 52
Cc1nn(CC2CCCCC2)c(N)c1-c1ccccc1	CYP2C9 inh 92, CYP2C19 inh 98
CCOc1ccc(C2C(C#N)=C(C)NC3=C2C(=O)c2ccccc23)cc1 (configuration not stated)	CYP2C9 inh 97, CYP2C19 inh 99
Cn1cc(Cl)c(C(=O)NC2CCCCCC2)n1	CYP2C19 inh 67
Cc1cc(=O)n2[nH]c(SCc3ccccc3)nc2n1	none
O=C(c1ccc(F)cc1)c1cc2ccccc2o1	none
CN(Cc1ccco1)C(=O)Cn1c(=O)oc2cc(S(=O)(=O)NCc3ccccc3)ccc21	CYP2C19 inh 98.0
Cc1cc(=O)oc2cc(OCC3CC(c4ccc(Br)cc4)=NO3)ccc12 (configuration not stated)	none
COc1ccc(NC(=O)COC(=O)c2ccc(Br)o2)cc1OC	none (no result: PLK1 inh, PLK1 PBD inh)
Cn1c(SCCOc2ccc(Cl)cc2)nnc1-c1ccncc1	CYP2C19 inh 78
Cn1c(=O)[nH]c(=O)c2c1nc(Br)n2CC(O)c1ccccc1 (configuration not stated)	none
CCCCCN(C(=O)COC(=O)c1ccc(Br)o1)c1c(N)n(CCCC)c(=O)[nH]c1=O	none
CCOC(=O)c1sc2nc(CSc3nc4ccccc4n3CC)[nH]c(=O)c2c1C	CYP2C9 inh 68
CCOC(=O)Cn1nnnc1C(C(C)C)N(Cc1cc2c(C)cc(C)cc2[nH]c1=O)C1CCCC1 (configuration not stated)	none (no result: CYP2C9 inh, CYP2C19 act, CYP2C19 inh, CYP2C9 act)
CC(C)NC(=O)NC(=O)CSc1nnc(COc2ccccc2F)n1C(C)C1CC2CCC1C2 (configuration not stated)	none
Cc1nc2ccc(S(=O)(=O)NC(C(=O)Nc3nc4ccc(Cl)cc4s3)C(C)C)cc2s1 (configuration not stated)	CYP2C9 inh 92, CYP2C19 inh 84
CCOC(=O)c1c(-c2ccccc2)csc1NC(=O)c1ccc(S(=O)(=O)N2CC(C)OC(C)C2)cc1 (configuration not stated)	CYP2C9 inh 76.7
COC(=O)COc1ccc(S(=O)(=O)Nc2ccccc2C(=O)OC)cc1	CYP2C19 inh 95.6, CYP2C9 act 2
CCOC(=O)c1ccc(Oc2nc(NC(C)(C)C)nc(N(C)C)n2)cc1	CYP2C9 inh 88, CYP2C19 inh 84
COCCn1c(C23CC4CC(CC(C4)C2)C3)n[nH]c1=S	none
Cc1ccccc1Cn1ccc(-c2ccc3c(c2)OCO3)n1	CYP2C9 inh 50, CYP2C19 inh 58
Cc1ccnc(N2CCC(C(=O)NNC(=O)c3ccccc3C)CC2)n1	none
CC(=O)C1=C(C)NC(SCC(=O)c2ccc(Cl)cc2)=C(C#N)C1CC(C)C (configuration not stated)	CYP2C9 inh 95.2, CYP2C19 inh 99.1
CC(=O)Oc1ccc(/C=c2\sc3ncnn3c2=O)cc1	none
